From PubChem BioAssay AID588502 (Sanford-Burnham Center for Chemical Genomics, 2011)
Potency and affinity values are given separately. Unmarked numbers belong to inactive results. How the calls were made is not given here.

Assay: dose response, counter-screen, biochemical, fluorescence, single-stranded RNase substrate (AID 588502)
Settings: oligo substrate without MazF, fluorescence increase, 5 h

CC1CCC(=NNS(=O)(=O)c2ccc([N+](=O)[O-])cc2)CC1 (stereo unspecified)
EC50: > 99 µM
